Measurements reported in PubChem BioAssay (NCATS).
Where “and” joins values, the source holds several entries; their conditions need not be identical. Equal entries are not always repeated. Inconclusive results are not listed. Where a call stands in place of a potency, no number is given. Calls of active or inactive are those of the source. Calls come from the whole dose curve; as a rule, active = well fitted cell-killing curve with a large enough effect; inconclusive = small, poorly fitted or top-dose-only effect, or effect the other way; inactive = no such curve, though single readings can be large or run the other way.

Assay: Viability qHTS for spleen associated tyrosine kinase inhibitor (SYKi) drug resistant MV4-11 cells (AID 1963824); note: nearly all actives have a fitted effect of over 35% in size
Conditions: SYKi-resistant MV4-11 viability, CellTiter-Glo, 72 h; series mostly up to 45 µM
Excerpt: Department of Medicine, Hematology/Oncology
University Hospital Frankfurt, Germany.
Trials have shown promising clinical activity of the selective SYK inhibitor entospletinib in patients with high expressing HOXA9/MEIS1 acute leukemias. As the development of resistance mechanisms is a common problem in the use of targeted drugs, we performed a chemical library screen to identify drug sensitivities in SYK inhibitor resistant AML cells. […] Glucocorticoids are potent immunosuppressants which work in part by inhibiting the transcription of cytokine genes.
Described herein is a viability screen to look for activity in the SYK inhibitor drug resistant cell line against four NCATS compound libraries (MIPE 5.0, NPC, NPACT, and Kinase) totaling 11372 compounds. Active hits were reacquired for confirmation and further secondary assay testing.
SEQUENCE No. (e.g., 1, 2, 3, etc.); […] (e.g., Cells, Incubation, Reagent, etc.); VALUE; DESCRIPTION.
1; Media; 2uL; white, solid-bottom Corning assay plate.
2; Compounds; 23nL; Echo acoustic dispenser.
3; Cell; 5uL; 500 cells per well.
4: Incubation; 72hr; 37 C, 5% CO2, 95% humidity.
5; Reagent; 3uL; CellTiter-Glo reagent (Promega).
6; Incubation; 10min; room temperature.
7; Detection; Luminescence; ViewLux plate reader (PerkinElmer).
NOTES (numbers refer to Sequence numbers above
1. Quantitative high-throughput screening (qHTS) of small molecule compounds was conducted on drug resistant SYKi MV4-11 cell line.
2. Twenty-three nanoliter of small molecule compounds were added to each assay plates using the Echo acoustic dispenser (Beckman Coulter).
3. Cells were seeded into the assay plates at a final density of 500 cells in 5uL of media per well using the Multidrop Combi dispenser.
4. Plates were covered with stainless steel gasketed lids and incubated for 72 hours at standard cell culture conditions.
5. Viability was assessed by adding 3uL of CellTiter-Glo detection reagent (Promega).
6. Plates were covered with gasket lids and incubated for 10 minutes at room temperature.
7. Luminescence was measured on a ViewLux plate reader (PerkinElmer).
Potency is the fitted concentration of half-maximal effect.

Q: For `COc1ccccc1-c1ccc(-c2cn(C(=O)N3CCCCC3Cc3ccccc3)nn2)cc1` (stereo not given), which Potency is on record?
A: 14.6 µM (active)

Q: For `Cn1cc(C2=C(c3c4n(c5ccccc35)CCC(CN)C4)C(=O)NC2=O)c2ccccc21` (stereo not given), which Potency is on record?
A: 2.7 µM (active)

Q: Which Potency does the source give for `Nc1nc(O)c(C2=C3C(=Nc4ccccc43)C(=O)NCC2)[nH]1` here?
A: 1.16 µM (active)

Q: Which Potency does the source give for `CCN(CC)C(=O)N1CCN(C)CC1` here?
A: inactive

Q: Which Potency does the source give for `OC(c1ccc(-c2ccc(CN3CCN(Cc4ccncc4)CC3)cc2)c(F)c1)(C(F)(F)F)C(F)(F)F` here?
A: 5.9 µM (active)

Q: Which Potency does the source give for `COC(=O)c1cc(OC)cc(OC)c1C(=O)c1c(OC)cc2c(c1O)C1CCCC(C)(O2)O1` (stereo not given) here?
A: 7.09 µM (active)

Q: For `CC1(C)CC[C@]2(C(=O)O[C@@H]3O[C@H](CO)[C@@H](O)[C@H](O)[C@H]3O)CC[C@]3(C)C(=CCC4[C@@]5(C)C[C@@H](O)[C@H](O)[C@@](C)(CO)C5[C@H](O)C[C@]43C)C2C1` (stereo not given in full), which Potency is on record?
A: inactive

Q: For `C[C@@H]1C[C@H]2[C@@H]3CCC4=CC(=O)C=C[C@]4(C)[C@@]3(F)[C@@H](O)C[C@]2(C)[C@@]1(O)C(=O)COP(=O)(O)O`, which Potency is on record?
A: inactive

Q: Which Potency does the source give for `O=C(c1ccccc1)c1c(O)cc(O)cc1O[C@@H]1O[C@H](CO)[C@@H](O)[C@H](O)[C@H]1O` here?
A: inactive

Q: Which Potency does the source give for `CCn1c(=O)c2c(nc(C=Cc3ccc(OC)c(OC)c3)n2C)n(CC)c1=O` here?
A: inactive

Q: For `O=C(NCC1CCN(Cc2cccc(Cl)c2)CC1)[C@@H]1CCCN(c2ncnc3c2nc2n3CCCC2)C1`, which Potency is on record?
A: 10.3 µM (active)

Q: For `CC[C@]1(O)CC2CN(CCc3c([nH]c4ccccc34)[C@@](C(=O)OC)(c3cc4c(cc3OC)N(C=O)[C@H]3[C@@](O)(C(=O)OC)[C@H](OC(C)=O)[C@]5(CC)C=CCN6CC[C@]43[C@@H]65)C2)C1` (stereo not given in full), which Potency is on record?
A: 0.0508 µM (active)

Q: For `C=C1CCC2C(C)(C(=O)O)CCCC2(C)C1CC/C(=C\CO)CO` (stereo not given), which Potency is on record?
A: inactive

Q: Which Potency does the source give for `O=C(/C=C/c1ccccc1O)O[C@@H]1O[C@H](CO)[C@@H](O)[C@H](O)[C@H]1O` here?
A: inactive

Q: Which Potency does the source give for `CC(C)COCC(CN(Cc1ccccc1)c1ccccc1)N1CCCC1` (stereo not given) here?
A: 15 µM (active) and 11.8 µM (active)

Q: Which Potency does the source give for `NC[C@H]1O[C@H](O[C@H]2[C@H](O)[C@@H](O[C@H]3O[C@H](CO)[C@@H](O)[C@H](N)[C@H]3O)[C@H](N)C[C@@H]2N)[C@H](N)[C@@H](O)[C@@H]1O` here?
A: inactive

Q: For `Cn1cc(CCn2cnc(-c3cnn(C)c3)c2-c2ccc(C#N)cc2)cn1`, which Potency is on record?
A: inactive

Q: Which Potency does the source give for `O=C(NCCCNc1nc(Nc2cccc(NC(=O)N3CCCC3)c2)ncc1I)c1cccs1` here?
A: 164 nM (active) and 263 nM (active)

Q: For `COCCCN1CCC(NC(=O)c2cc(Cl)c(N)c3c2OCC3)CC1`, which Potency is on record?
A: inactive

Q: For `CC(=O)CC/C=C(\C)CC/C=C(\C)CC/C=C(\C)CCC=C(C)C`, which Potency is on record?
A: inactive

Q: For `CC(=O)OCC(=O)[C@@]12OC(C)(C)O[C@@H]1C[C@H]1[C@@H]3C[C@H](F)C4=CC(=O)C=C[C@]4(C)[C@@]3(F)[C@@H](O)C[C@@]12C`, which Potency is on record?
A: inactive

Q: Which Potency does the source give for `CC1=C(C)C(=O)OC(C(C)(O)C2CCC3C4CC=C5CC(OC6OC(COC7OC(CO)C(O)C(O)C7O)C(O)C(O)C6O)CC(O)C5(C)C4CCC32C)C1` (stereo not given) here?
A: inactive

Q: Which Potency does the source give for `C/C(=C\CO[C@@H]1O[C@H](CO[C@H]2OC[C@](O)(CO)[C@H]2O)[C@@H](O)[C@H](O)[C@H]1O)C(C)(C)O` here?
A: inactive

Q: Which Potency does the source give for `O[C@@](Cc1ncc(CC2(C(F)(F)F)CC2)[nH]1)(c1ccc(-n2cccn2)cc1)C(F)(F)F` here?
A: 14.6 µM (active)

Q: Which Potency does the source give for `Cc1cc(-c2nc3cc(F)ccc3s2)ccc1NC(=O)[C@@H](N)CCCCN` here?
A: 2.59 µM (active)

Q: For `Nc1cccc2c1C(=O)N(C1CCC(=O)NC1=O)C2=O` (stereo not given), which Potency is on record?
A: inactive

Q: Which Potency does the source give for `Cc1ccc(-c2c(-c3nn(C)c4ncnc(N5CC[C@H](N6CCCCC6)C5)c34)cnn2C)cc1` here?
A: inactive

Q: With `COc1cc(/C=C/C(=O)O[C@@H]2C[C@@](O)(C(=O)O)C[C@@H](O)[C@@H]2O)ccc1O` as the compound, how does the Potency read?
A: inactive

Q: With `Nc1ncnc2c1nc(Cl)n2C1O[C@H](CO)[C@@H](O)[C@H]1O` (stereo not given in full) as the compound, how does the Potency read?
A: 0.146 µM (active)

Q: For `O=C(/C=C/c1ccc(O)cc1)c1ccc(O)cc1O`, which Potency is on record?
A: 11.8 µM (active)

Q: For `CS(=O)(=O)c1ccc([C@@H](CC2CCCC2)C(=O)Nc2cnccn2)cc1Cl`, which Potency is on record?
A: 25.1 µM (active)

Q: Which Potency does the source give for `CC(C)(C#N)c1cc(Cn2cncn2)cc(C(C)(C)C#N)c1` here?
A: inactive

Q: For `CNC1CCC(N(Cc2cccc(-c3ccncc3)c2)C(=O)c2sc3c(F)ccc(F)c3c2Cl)CC1` (stereo not given), which Potency is on record?
A: 8.33 µM (active) and 7.31 µM (active)

Q: Which Potency does the source give for `NCCCC[C@H](NC(=O)[C@@H](NC(=O)[C@H](Cc1c[nH]c2ccccc12)NC(=O)[C@H](CCCCN)NC(=O)[C@H](CCCCN)NC(=O)[C@H](Cc1c[nH]c2ccccc12)NC(=O)[C@H](Cc1c[nH]c2ccccc12)NC(=O)[C@H](CCCCN)NC(=O)[C@@H](N)CCCCN)C(c1ccccc1)c1ccccc1)C(N)=O` here?
A: 10.5 µM (active)

Q: Which Potency does the source give for `O=c1cc[nH]c(=O)[nH]1` here?
A: inactive

Q: With `C[C@H]1[C@H](C)CC[C@]2(C(=O)O)CC[C@]3(C)C(=CC[C@@H]4[C@@]5(C)CC[C@H](O)C(C)(C)[C@@H]5CC[C@]43C)[C@H]12` as the compound, how does the Potency read?
A: 20.9 µM (active)

Q: Which Potency does the source give for `CCc1cc(S(=O)(=O)O)c2cc(C(C)C)cccc1-2` here?
A: inactive

Q: For `CC(=O)OCCN1C(=O)c2c(C)nc3ccc(S(=O)(=O)N4CCOCC4)cc3c2C1=O`, which Potency is on record?
A: inactive

Q: For `Cc1nc(NC(=O)N2CCCC2C(N)=O)sc1-c1ccnc(C(C)(C)C(F)(F)F)c1` (stereo not given), which Potency is on record?
A: 9.2 µM (active)

Q: Which Potency does the source give for `C[C@@H]1O[C@@H](O[C@H]2[C@@H]3C=CO[C@@H](O[C@@H]4O[C@H](CO)[C@@H](O)[C@H](O)[C@H]4O)[C@@H]3[C@@]3(CO)O[C@@H]23)[C@H](O)[C@H](OC(=O)/C=C/c2ccccc2)[C@H]1O` here?
A: 6.11 µM (active)
